From PubChem BioAssay (NCI)
The panel holds about 83,000 compounds, 20% with a hit somewhere; the sample as a whole holds those more often.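 Growth was measured after 48 h exposure to one concentration of compound in 96-well plates. Values under 10 count as active.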 Calls of active or inactive are those of the source.

Assays:
Experiment in all cases: NCI-60 one-dose screen, 48 h (100 = growth as untreated, 0 = no growth, -100 = all killed)
Conditions in all cases: 10 µM unless noted
[1] = system: T-47D breast
[2] = system: BT-549 breast
[3] = system: MDA-MB-435 melanoma
[4] = system: MCF7 breast
[5] = system: HCT-116 colon
[6] = system: HCC-2998 colon
[7] = system: KM12 colon
[8] = system: MDA-MB-468 breast

Measured: growth

COc1cc(-c2ccc(/C=N/NC(=O)c3[nH]c4ccc(Br)cc4c3-c3ccccc3)o2)cc(OC)c1OC
inactive: [1] 85.7% | [2] 95.4% | [3] 90.3% | [4] 70% | [5] 76.7% | [6] 110% | [7] 82.3% | [8] 88.6%

COc1cccc(-c2c(C#N)c(-c3ccc(Cl)cc3)nc3n[nH]c(-c4ccc(Cl)cc4)c23)c1
inactive: [2] 44% | [3] 46% | [4] 36.2% | [5] 20.6% | [6] 56.6% | [7] 32.5% | [8] 61%
active: [1] 9.68%

Cc1ccc2c(N)c(C(=O)Nc3ccc(-c4ccccc4)cc3)sc2n1
inactive: [1] 29.5% | [2] 53.2% | [3] 69.1% | [4] 43.2% | [5] 29.5% | [6] 101% | [7] 77.3% | [8] 17.8%

COc1ccc(-c2nc(SC(C)C)nc(NCCc3c[nH]c4ccccc34)c2C#N)cc1
active: [1] 6.31% | [4] 7.2% | [5] 7.04%
inactive: [2] 63% | [3] 53.4% | [6] 32.5% | [7] 25.5% | [8] 30.1%

N#Cc1cnn(C(=O)c2ccccc2Br)c1NC(=O)c1ccc(Br)cc1Cl
inactive: [1] 97% | [2] 91.1% | [3] 103% | [4] 95.4% | [5] 103% | [6] 108% | [7] 102% | [8] 94.2%

CC(=O)Nc1ccc(C(=O)NC(=S)Nc2ccc(S(N)(=O)=O)cc2)cc1
inactive: [1] 73.8% | [2] 94.4% | [3] 97.5% | [4] 93% | [5] 99.4% | [6] 97.2% | [7] 97.5% | [8] 80.2%

N#Cc1c(-c2ccc(Cl)cc2)nc2n[nH]c(-c3ccc(Cl)cc3)c2c1-c1cccs1
inactive: [2] 55.4% | [3] 60.5% | [4] 44.7% | [5] 35.4% | [6] 69.3% | [7] 42% | [8] 50.8%
active: [1] 6.48%

COc1ccc2[nH]c(O)c(N=NC(=O)Cn3c(-c4ccccc4)nc4cc(C)ccc43)c2c1
active: [2] -61.7% | [5] -72.7%
inactive: [1] 30.3% | [3] 43.7% | [4] 33% | [6] 18.9% | [7] 47.3% | [8] 34.4%

Cc1c(C(=O)NNC(=O)Nc2ccc(Cl)cc2)nnn1-c1ccc(Br)cc1
inactive: [1] 88.8% | [2] 102% | [3] 99.7% | [4] 85% | [5] 90.7% | [6] 106% | [7] 103% | [8] 91%

CCOc1ccc(-c2c(C#N)c(-c3ccc(Cl)cc3)nc3n[nH]c(-c4ccc(Cl)cc4)c23)cc1OC
inactive: [1] 25.1% | [2] 67.6% | [3] 56.8% | [4] 26.2% | [5] 31.4% | [6] 53.4% | [7] 30.2% | [8] 50.5%

C=C1CC[C@@H]2[C@]3(C)COC(c4cn[nH]c4-c4ccccc4)O[C@@H]3CC[C@@]2(C)[C@@H]1C/C=C1/C(=O)OCC1O (some centres not stated)
active: [3] 1.5% | [4] -28.3% | [5] -20.3% | [7] -11.3% | [8] -37%
inactive: [1] 19.3% | [2] 52.2% | [6] 16.9%

O=C(O)c1ccc(-c2ccc(/C=N/NC(=O)c3[nH]c4ccc(Br)cc4c3-c3ccccc3)o2)cc1
inactive: [1] 15.1% | [7] 11.9%
active: [2] -7.86% | [3] -49.6% | [4] 9.15% | [5] 9.56% | [6] 5.76% | [8] -12.4%

CC(=O)Nc1cccc(Nc2nc(N[C@H]3CCCc4ccccc43)c3ccccc3n2)c1
inactive: [1] 102% | [2] 131% | [3] 102% | [4] 95.6% | [5] 108% | [6] 117% | [7] 101% | [8] 101%

CC(=O)Nc1cccc(Nc2nccc(N[C@@H](C)c3ccccc3)n2)c1
inactive: [1] 40.2% | [3] 18.7% | [4] 16.5% | [6] 27.1% | [8] 18.1%
active: [2] 9.69% | [5] 9.73% | [7] 3.5%

NS(=O)(=O)c1ccc(-n2cc(-c3cccc(NC(=O)c4cc(C(F)(F)F)cc(C(F)(F)F)c4)c3)nn2)cc1
inactive: [1] 60.3% | [2] 98.7% | [3] 87.8% | [4] 59.6% | [5] 46.7% | [6] 65.3% | [7] 21.9% | [8] 55.1%

COc1ccc(Cc2nn(CC(=O)N/N=C/c3ccc(F)cc3)c(=O)c3c(C)noc23)cc1
active: [1] -14.1% | [5] 5.98%
inactive: [2] 43.2% | [3] 48.1% | [4] 56.5% | [6] 39.3% | [7] 73.1% | [8] 63.2%

COc1cc(NC(=O)c2cccc(C3CCc4c(cc(OC)c(OC)c4OC)O3)c2)cc(OC)c1OC (configuration not stated)
active: [2] -6.89% | [3] 2.46% | [4] 3.71% | [5] 8.03% | [7] 0.726%
inactive: [1] 14.5% | [6] 64.8% | [8] 29.3%

COc1ccc([C@H](C)Nc2nc(Cl)nc3ccccc23)cc1
inactive: [1] 49.4% | [2] 60.3% | [3] 45.8% | [4] 28.8% | [5] 20.9% | [6] 93.6% | [7] 43% | [8] 15.1%

O=c1[nH]n(C(=S)N/N=C/c2ccccc2Cl)c(=O)c2ccccc12
inactive: [1] 12.2% | [3] 22.4% | [4] 10.7%
active: [2] -57.5% | [5] -83.4% | [6] -36.5% | [7] 8.85% | [8] -26.7%

CCOC(=O)C1=C(N)N(c2ccccc2)C2=C(C(=O)CC(C)(C)C2)C1c1cccc(Cl)c1Cl (configuration not stated)
inactive: [1] 71.6% | [2] 68.8% | [3] 87.8% | [4] 60% | [5] 40.1% | [6] 86.9% | [7] 76.6% | [8] 47.8%

CCCCOc1ccc(NC(=O)c2sc3nc(C)ccc3c2N)cc1
active: [2] -11.6% | [5] -67.4% | [8] -48.4%
inactive: [1] 15% | [3] 39.7% | [4] 18.1% | [6] 21.2% | [7] 26.2%

COc1ccc(/C=C/c2nc3ccccc3n3c(-c4ccc(Cl)cc4)nnc23)cc1
inactive: [1] 80.6% | [2] 114% | [3] 96.1% | [4] 73.1% | [5] 88.3% | [6] 110% | [7] 93.1% | [8] 106%

COc1ccc2cc([C@H](C)C(=O)N/N=C/c3ccc(Br)cc3)ccc2c1
inactive: [1] 90.3% | [2] 104% | [3] 103% | [4] 90.7% | [5] 103% | [6] 107% | [7] 105% | [8] 100%

COc1cc(/C=C/C(=O)c2ccc(C)cc2)ccc1Oc1nc(Nc2ccc(F)cc2)nc(N(C)C)n1
active: [2] -30.1% | [5] -80.3%
inactive: [1] 15.4% | [3] 53.9% | [4] 11.9% | [6] 91.9% | [7] 65.4% | [8] 40.1%

N#Cc1ccc(/C=N/NC(=O)c2[nH]c3ccc(Br)cc3c2-c2ccccc2)o1
inactive: [1] 23.8%
active: [2] -7.06% | [3] -3.87% | [4] 7.95% | [5] 1.43% | [6] -30.9% | [7] 6.36% | [8] -13.6%

C=C1CC[C@@H]2[C@]3(C)COC(c4cn[nH]c4-c4ccc(C)cc4)O[C@@H]3CC[C@@]2(C)[C@@H]1C/C=C1/C(=O)OCC1O (some centres not stated)
inactive: [1] 39.4% | [7] 39.3%
active: [2] -30.5% | [3] -16.6% | [4] 8.74% | [5] -68.5% | [6] 2.89% | [8] -49.3%

CSc1ccc(NC(=O)c2ccc3nn(/C(C#N)=C/c4ccccn4)nc3c2)cc1
active: [1] -39.9% | [2] -97.9% | [3] -70.8% | [4] -78.6% | [5] -73.9% | [6] -100% | [7] -68% | [8] -94%

CC1=C(C(=O)OCc2ccccc2)C(c2c(O)cc(O)cc2O)n2c(nc3ccccc32)N1 (configuration not stated)
active: [3] 1.29% | [8] -27.4%
inactive: [1] 62.6% | [2] 55% | [4] 25% | [5] 26.1% | [6] 86.4% | [7] 46.3%

Cc1cc(C)cc(C(=O)Nc2cccc(-c3cn(-c4ccc(S(N)(=O)=O)cc4)nn3)c2)c1
inactive: [1] 35% | [2] 67.8% | [3] 85.9% | [4] 31.5% | [5] 39.8% | [6] 49.9% | [7] 36.1% | [8] 41%
